Measured values as given in ChEMBL document CHEMBL3433997, “St. Jude Leishmania screening dataset” (2016).

Key:
Assay type in all cases: functional
[1] = biological target: Solute carrier family 2, facilitated glucose transporter member 1 (Homo sapiens) (UniProt P11166); test: ST_JUDE_LEISH: Cytotoxicity at 2uM final concentration against transgenic Leishmania Mexicana promastigotes LmGLUT1 that are glucose transport deficient and complemented with the human glucose transporter GLUT1. Activity is measured by DNA content using SYBR green in vitro
Chain of Solute carrier family 2, facilitated glucose transporter member 1 (Homo sapiens) (P11166 whole entry): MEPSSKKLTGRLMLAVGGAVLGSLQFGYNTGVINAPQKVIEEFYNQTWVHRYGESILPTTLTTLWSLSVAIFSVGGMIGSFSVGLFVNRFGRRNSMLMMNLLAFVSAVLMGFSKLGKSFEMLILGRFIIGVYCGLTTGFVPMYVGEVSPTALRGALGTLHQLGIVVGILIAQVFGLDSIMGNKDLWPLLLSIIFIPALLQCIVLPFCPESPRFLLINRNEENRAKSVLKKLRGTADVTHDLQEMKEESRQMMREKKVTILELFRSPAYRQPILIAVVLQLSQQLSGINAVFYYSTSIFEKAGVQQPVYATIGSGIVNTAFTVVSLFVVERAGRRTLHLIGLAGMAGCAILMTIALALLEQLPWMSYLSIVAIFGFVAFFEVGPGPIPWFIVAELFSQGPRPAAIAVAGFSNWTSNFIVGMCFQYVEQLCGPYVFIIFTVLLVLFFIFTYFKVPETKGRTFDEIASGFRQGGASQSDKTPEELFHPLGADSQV

[2] = biological target: Hexose transporter 1 (Plasmodium falciparum) (UniProt O97467); test: ST_JUDE_LEISH: Cytotoxicity at 2uM final concentration against transgenic Leishmania Mexicana promastigotes LmPfHT that are glucose transport deficient and complemented with the Plasmodium falciparum hexose transporter. Activity is measured by DNA content using SYBR green in vitro
[3] = biological target: Glucose transporter (Leishmania mexicana) (UniProt O61059); test: ST_JUDE_LEISH: Cytotoxicity at 2uM final concentration against transgenic Leishmania Mexicana promastigotes LmGT2 that are glucose transport deficient and complemented with the L. Mexicana glucose transporter 2. Activity is measured by DNA content using SYBR green in vitro

| Structure (SMILES) | inhibition [1] | inhibition [2] | inhibition [3] |
| --- | --- | --- | --- |
| COCC(C)n1c(SC(C)C(=O)Nc2cc([N+](=O)[O-])ccc2Cl)nc2ccccc2c1=O (stereo not drawn) | -1.22% | 1.55% | -1.16% |
| CC(C)CNCc1ccc(-c2cccc(CN(C(=O)NCCc3ccccc3)C3CCN(Cc4ccccc4)CC3)c2)cc1 | 9.24% | 11% | 8.02% |
| NCCNC(=O)c1ccc(-c2cnc3[nH]cc(-c4ccc(C(N)=O)cc4)c3c2)cc1 | 3.65% | 2.58% | 2.98% |
| COc1cc2nc(N3CCC(CNC(=O)c4ccc(-c5cccc(C#N)c5)cc4)CC3)nc(N)c2cc1OC | 3.6% | 2.28% | 2.21% |
| COc1cccc(-n2ncc3c(N/N=C/c4ccc(CN(C)CCN(C)C)cc4)ncnc32)c1 | 10.7% | 10.3% | 7.16% |
| C#CCN(Cc1cc2c(=O)[nH]c(N)nc2cc1C)c1ccc(C(=O)N[C@@H](CCC(=O)O)C(=O)O)cc1 | 6.81% | 0.4% | 8.07% |
| Fc1ccc2[nH]c(-c3ccc(-c4ccc(CN5CCCCC5)cc4)s3)nc2c1 | 5.07% | 4.14% | 1.79% |
| COc1cc2nccc(Nc3ccc(OCc4ccc(NC(C)=O)cc4)cc3)c2cc1OC | 5.38% | 7.36% | 2.65% |
| COc1ccc(O)c(C(=O)c2cc(C(=O)NCCc3ccccc3)c(=O)n(CCc3ccccc3)c2)c1 | 4.48% | 3.07% | 5.64% |
| COc1ccc(CCNc2nc(N)c3cc(OC)c(OC)cc3n2)cc1 | 2.3% | 3.91% | 1.41% |
| Nc1nc(N)c2c(ccc3c2ccn3Cc2ccccn2)n1 | 86.5% | 92% | 78% |
| COc1cc2c(c(Cl)c1OC)CCN(C(=O)C(F)(F)F)CC2c1ccccc1 (stereo not drawn) | 6.36% | 5.47% | 4.64% |
| CC(=O)Nc1cc(C(=O)Nc2cccc(-c3csc(-c4nc5ccccc5[nH]4)c3)c2)ccc1C | 10.5% | 9.84% | 9.18% |
| CN(C)Cc1cccc(-c2ccc(NC(=O)c3ccc4c(=O)n(CC5CCCO5)cnc4c3)cc2)c1 (stereo not drawn) | 38.5% | 22.4% | 14.5% |
| COc1cc2c(cc1C(F)(F)F)N(C(=O)Nc1ccc(Br)cn1)CC2 | -0.2% | 0.68% | -1.31% |
| CC(C)Oc1ccc(N2CCN(CCCCNC(=O)c3ccc(NC(=O)c4ccc(Cl)cc4)cc3)CC2)c(OC(C)C)c1 | 1.62% | 2.05% | 1.44% |

| Structure (SMILES) | inhibition [1] | inhibition [2] | inhibition [3] |
| --- | --- | --- | --- |
| Cc1ccc(NC(=O)c2ccc3ncccc3c2)cc1OC1CCN(Cc2ccsc2)CC1 | 3.79% | 3.4% | 2.95% |
| CC(C)CCN1C(=O)C(NC(=O)Oc2ccccc2)C(=O)N(CC23CC4CC(CC(C4)C2)C3)c2ccccc21 (stereo not drawn) | -1.21% | -2.53% | -2.02% |
| CN(CCO)Cc1cccc(-c2ccc(NC(=O)c3cccc(C#N)c3)cc2)c1 | 1.6% | 0.52% | -2.56% |
| CCOc1ccc(-c2nonc2NC(=O)c2cccc(Cl)c2)cc1OCC | 2.52% | 3.66% | -0.71% |
| Cn1cnc(CCNC(=O)c2ccc(-c3cccc(-c4nc5cc(F)ccc5[nH]4)c3)cc2)c1 | 2.97% | 1.64% | 0.52% |
| FC(F)(F)c1ccc2[nH]c(-c3ccc(-c4cccc(CN5CCN(CCN6CCOCC6)CC5)c4)cc3)nc2c1 | 1.77% | 3.69% | 2.25% |
| O=C(NC1CCN(Cc2ccccc2)CC1)c1ccc2c(=O)n(Cc3ccc(Cl)cc3)c(=S)[nH]c2c1 | 0.69% | -0.17% | 1.31% |
| O=C(Nc1ccccc1)N(Cc1ccc(-c2ccc(CNC3CCCC3)cc2)cc1)C1CCN(Cc2ccccc2)CC1 | 4.17% | 3.43% | 2.32% |
| CCCN(CCC)CCOc1ccc(C(O)(C#CC(O)(c2ccc(OCCN(CCC)CCC)cc2)c2cccc(Cl)c2)c2cccc(Cl)c2)cc1 (stereo not drawn) | 7.1% | 4.78% | 2.38% |
| Cc1onc(-c2ccccc2)c1-c1nc(NCCC(c2ccccc2)c2ccccc2)no1 | 9.17% | 9.89% | 6.9% |
| COc1cc(C)ccc1N1CCN(CCCCNC(=O)c2ccc(NC(=O)c3ccc(Cl)cc3)cc2)CC1 | 6.85% | 6.83% | 6.92% |
| Cc1ccccc1C1CCN(C2CCC(NC(=O)C3=Cc4ccccc4OC3)CC2)CC1 (stereo not drawn) | 5.24% | 4.94% | 4.67% |
| O=C(Nc1ccc(Cl)cc1)Nc1ccc2nonc2c1 | 0.79% | 1.43% | 0.9% |
| CS(=O)(=O)c1ccc(CCNCc2ccc(-c3ccc(CN(C(=O)C4CCCC4)C4CCN(Cc5ccccc5)CC4)cc3)nc2)cc1 | 0.69% | 0.71% | -2.64% |
| CCCN(CCC)C(=O)c1cc(C(=O)N[C@@H](Cc2ccccc2)[C@H](O)CNC(C)(C)c2cccc(OC)c2)cc(N2CCCCS2(=O)=O)c1 | 1.96% | 1.53% | 2.14% |
